# In PubChem BioAssay (EPA / NIEHS):
# Inconclusive results are not listed. Where a structure was tested more than once in an assay, its records may differ in their call. Calls of active or inactive are those of the source. Rule for the calls: active = hit-call score of the fitted dose curve at least 0.9, where 1 is the maximum; inconclusive = response in the unintended direction; inactive = score below 0.9.
# Assays:
# [1] = target: Sodium channel protein type 1 subunit alpha (Rattus norvegicus) (UniProt P04774); assay: NVS_IC_rNaCh_site2: NovaScreen (NVS) Ion Channel Assay for rat Sodium Channel, Site 2 (NaCh) (AID 2283322);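 note: hit means loss of radioligand binding signal relative to DMSO so AC50 marks displacement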
# Procedure, shortened: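 Initial duplicate single-point testing at 25 uM, followed by concentration-response runs for actives. Binding of radioligand to rat forebrain membranes quantified after 1 h via filter-based radiodetection.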
# [2] = target: rat Neonicotinoid receptor (NNR), Chrna7 (gene 25302) (UniProt Q05941); assay: NVS_LGIC_rNNR_BungSens: NovaScreen (NVS) Ligand-Gated Ion Channel Assay for rat Neonicotinoid receptor (NNR) (AID 2283315)
# Procedure, shortened: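 Rat cortical membrane preparation incubated 2.5 h with tritiated or iodinated radioligand and test chemical. Bound radioactivity was filtered and counted by scintillation, and displacement was analysed against DMSO.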
# [3] = target: Voltage-dependent N-type calcium channel subunit alpha-1B (Rattus norvegicus) (UniProt Q02294); assay: NVS_IC_rCaChN: NovaScreen (NVS) Ion Channel Assay for rat Calcium Channel, Type N (CaChN) (AID 2283317)
# [4] = target: human Neonicotinoid receptor (NNR), CHRNA2 (gene 1135) (UniProt Q15822); assay: NVS_LGIC_hNNR_NBungSens: NovaScreen (NVS) Ligand-Gated Ion Channel Assay for human Neonicotinoid receptor (NNR) (AID 2283313)
# Procedure: NVS_LGIC_hNNR_NBungSens is a biochemical, single-readout assay that uses extracted gene-proteins from Human neuroblastoma membrane cells in a tissue-based cell-free assay. Measurements were taken 2 hours after chemical dosing in a 48-well plate.NVS_LGIC_hNNR_NBungSens is one of one assay component(s) measured or calculated from the NVS_LGIC_hNNR_NBungSens assay. It is designed to make measurements of radioligand binding, a form of binding reporter, as detected with scintillation counting signals by Filter-based radiodetection technology.Data from the assay component NVS_LGIC_hNNR_NBungSens was analyzed into 1 assay endpoint. This assay endpoint, NVS_LGIC_hNNR_NBungSens, was analyzed in the positive analysis fitting direction relative to DMSO as the negative control and baseline of activity. Using a type of binding reporter, loss-of-signal activity can be used to understand changes in the binding as they relate to the gene CHRNA2. Furthermore, this assay endpoint can be referred to as a primary readout, because the performed assay has only produced 1 assay endpoint. To generalize the intended target to other relatable targets, this assay endpoint is annotated to the ion channel intended target family, where the subfamily is ligand-gated ion channel. […]
# [5] = target: human Constitutive Androstane Receptor (CAR), NR1I3 (gene 9970) (UniProt Q14994); assay: NVS_NR_hCAR_Agonist: NovaScreen (NVS) Nuclear Receptor Binding Assay for human Constitutive Androstane Receptor Agonism (CAR) (AID 2283328)
# Procedure, shortened: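 Actives from a 25 uM duplicate screen were retested in singleton concentration series to 50 uM max. Biochemical TR-FRET assay on extracted CAR protein measured 1 h post-dose, with signal increase over DMSO control.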
# [6] = target: rat Gamma-Aminobutyric Acid Type A Receptor, Non-Selective (GABAR-NonSelective), Gabra1 (gene 29705) (UniProt P62813); assay: NVS_LGIC_rGABAR_NonSelective: NovaScreen (NVS) Ligand-Gated Ion Channel Assay for rat Gamma-Aminobutyric Acid Type A Receptor, Non-Selective (GABAR-NonSelective) (AID 2283326)
# Procedure, shortened: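 Compounds were first screened in duplicate at 25 uM, with actives run as singleton concentration series (max 50 uM). Binding of a radioligand to rat whole-brain GABA-A preparation was measured by filtration and scintillation counting after 1 h, DMSO baseline.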
# [7] = target: rat Corticotropin Releasing Factor Receptor (CRF), Crhr1 (gene 58959) (UniProt P35353); assay: NVS_GPCR_rCRF: NovaScreen (NVS) G Protein-Coupled Receptor Assay for rat Corticotropin Releasing Factor Receptor (CRF) (AID 2283300)
# Procedure: NVS_GPCR_rCRF is a biochemical, single-readout assay that uses extracted gene-proteins from Rat cortical membranes in a tissue-based cell-free assay. Measurements were taken 2 hours after chemical dosing in a 96-well plate.NVS_GPCR_rCRF is one of one assay component(s) measured or calculated from the NVS_GPCR_rCRF assay. It is designed to make measurements of radioligand binding, a form of binding reporter, as detected with scintillation counting signals by […] radiodetection technology.Data from the assay component NVS_GPCR_rCRF was analyzed into 1 assay endpoint. This assay endpoint, NVS_GPCR_rCRF, was analyzed in the positive analysis fitting direction relative to DMSO as the negative control and baseline of activity. […] Furthermore, this assay endpoint can be referred to as a primary readout, because the performed assay has only produced 1 assay endpoint. […]
# Binding assays used specific radioligands (tritiated, iodinated) with non-radioactive competitive displacement ligands in agonist or antagonist protocols (as indicated) and various reference compounds and inhibitors to titrate specific binding to receptors and transporters. Most enzyme assays (CYPs, kinases, phosphatases, proteases, HDACs) used recombinant protein and specific substrates (fluorescence mostly, some colorimetric and radioactive) and inhibitors, followed by a biochemical separation of substrate and product. […]
# [8] = target: rat Glutamate, AMPA Site (AMPA), Gria1 (gene 50592) (UniProt P19490); assay: NVS_LGIC_rAMPA: NovaScreen (NVS) Ligand-Gated Ion Channel Assay for rat Glutamate, AMPA Site (AMPA) (AID 2283324)
# Procedure, shortened: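 Screening at 25 uM in duplicate preceded concentration series reaching 50 uM for qualifying compounds. Radioligand displacement on rat forebrain membranes, 1 h, filter-based scintillation readout; reduced binding relative to DMSO.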
# [9] = NVS_IC_rCaDHPRCh_L: NovaScreen (NVS) Ion Channel Assay for rat Calcium Channel, Type L, Dihydropyridine Site (CaDHPRCh_L) (AID 2283320)
# Procedure: NVS_IC_rCaDHPRCh_L is a biochemical, single-readout assay that uses extracted gene-proteins from Rat cortical membranes in a tissue-based cell-free assay. Measurements were taken 1 hour after chemical dosing in a 48-well plate.NVS_IC_rCaDHPRCh_L is one of one assay component(s) measured or calculated from the NVS_IC_rCaDHPRCh_L assay. It is designed to make measurements of radioligand binding, a form of binding reporter, as detected with scintillation counting signals by Filter-based radiodetection technology.Data from the assay component NVS_IC_rCaDHPRCh_L was analyzed into 1 assay endpoint. This assay endpoint, NVS_IC_rCaDHPRCh_L, was analyzed in the positive analysis fitting direction relative to DMSO as the negative control and baseline of activity. Using a type of binding reporter, loss-of-signal activity can be used to understand changes in the binding as they relate to the gene Cacna1a. Furthermore, this assay endpoint can be referred to as a primary readout, because the performed assay has only produced 1 assay endpoint. To generalize the intended target to other relatable targets, this assay endpoint is annotated to the ion channel intended target family, where the subfamily is calcium channel. […]
# [10] = target: rat Glutamate, NMDA Agonist Site (GluNMDA), Grin1 (gene 24408) (UniProt P35439); assay: NVS_LGIC_rGluNMDA_Agonist: NovaScreen (NVS) Ligand-Gated Ion Channel Assay for rat Glutamate, NMDA Agonist Site (GluNMDA) (AID 2283327)
# Procedure, shortened: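 Radioligand displacement at the agonist site on rat forebrain membrane preparations, read by filter scintillation after 1 h. Chemicals were first run at 25 uM in duplicate; those passing threshold were titrated to a 50 uM maximum.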
# rat Neonicotinoid receptor (NNR), Chrna7 (gene 25302), sequence (Q05941 whole entry, looked up): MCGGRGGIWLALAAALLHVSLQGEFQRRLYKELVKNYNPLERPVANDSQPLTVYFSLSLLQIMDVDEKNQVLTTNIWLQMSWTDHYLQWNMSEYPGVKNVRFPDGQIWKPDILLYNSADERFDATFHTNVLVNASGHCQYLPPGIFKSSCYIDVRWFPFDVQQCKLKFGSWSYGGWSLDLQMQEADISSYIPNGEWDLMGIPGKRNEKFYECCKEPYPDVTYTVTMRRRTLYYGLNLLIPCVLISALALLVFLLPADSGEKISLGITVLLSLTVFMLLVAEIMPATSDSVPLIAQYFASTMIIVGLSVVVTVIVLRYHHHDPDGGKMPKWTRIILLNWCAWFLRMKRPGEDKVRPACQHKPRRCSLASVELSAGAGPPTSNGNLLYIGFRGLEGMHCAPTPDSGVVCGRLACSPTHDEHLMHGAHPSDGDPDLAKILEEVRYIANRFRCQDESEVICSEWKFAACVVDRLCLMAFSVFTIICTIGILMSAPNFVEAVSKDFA
# human Neonicotinoid receptor (NNR), CHRNA2 (gene 1135), sequence (Q15822 whole entry, looked up): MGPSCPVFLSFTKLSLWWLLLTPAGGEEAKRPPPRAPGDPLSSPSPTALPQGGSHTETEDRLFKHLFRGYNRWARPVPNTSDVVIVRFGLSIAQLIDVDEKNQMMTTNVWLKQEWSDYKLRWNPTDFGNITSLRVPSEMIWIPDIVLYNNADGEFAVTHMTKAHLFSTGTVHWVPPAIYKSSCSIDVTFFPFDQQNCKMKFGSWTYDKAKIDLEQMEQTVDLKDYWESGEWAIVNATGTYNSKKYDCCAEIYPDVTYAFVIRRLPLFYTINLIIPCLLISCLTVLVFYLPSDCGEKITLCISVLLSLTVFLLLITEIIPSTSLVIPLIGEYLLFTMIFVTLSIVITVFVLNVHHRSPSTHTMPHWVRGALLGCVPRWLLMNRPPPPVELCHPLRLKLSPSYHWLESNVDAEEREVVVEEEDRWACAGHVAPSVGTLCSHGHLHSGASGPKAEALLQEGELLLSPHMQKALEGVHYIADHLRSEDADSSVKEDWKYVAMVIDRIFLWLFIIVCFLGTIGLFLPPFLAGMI
# rat Gamma-Aminobutyric Acid Type A Receptor, Non-Selective (GABAR-NonSelective), Gabra1 (gene 29705), sequence (P62813 whole entry, looked up): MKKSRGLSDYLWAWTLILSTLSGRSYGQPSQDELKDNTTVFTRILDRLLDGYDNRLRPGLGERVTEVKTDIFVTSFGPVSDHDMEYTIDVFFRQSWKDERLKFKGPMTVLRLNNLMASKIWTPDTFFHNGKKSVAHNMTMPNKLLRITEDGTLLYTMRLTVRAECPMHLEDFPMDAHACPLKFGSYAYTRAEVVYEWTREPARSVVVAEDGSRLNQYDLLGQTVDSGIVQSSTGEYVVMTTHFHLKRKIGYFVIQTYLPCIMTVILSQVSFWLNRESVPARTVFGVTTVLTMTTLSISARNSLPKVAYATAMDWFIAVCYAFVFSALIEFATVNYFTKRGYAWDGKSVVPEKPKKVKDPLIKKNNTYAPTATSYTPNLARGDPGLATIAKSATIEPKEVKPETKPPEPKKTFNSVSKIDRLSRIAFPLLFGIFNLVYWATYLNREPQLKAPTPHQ
# rat Corticotropin Releasing Factor Receptor (CRF), Crhr1 (gene 58959), sequence (P35353 whole entry, looked up): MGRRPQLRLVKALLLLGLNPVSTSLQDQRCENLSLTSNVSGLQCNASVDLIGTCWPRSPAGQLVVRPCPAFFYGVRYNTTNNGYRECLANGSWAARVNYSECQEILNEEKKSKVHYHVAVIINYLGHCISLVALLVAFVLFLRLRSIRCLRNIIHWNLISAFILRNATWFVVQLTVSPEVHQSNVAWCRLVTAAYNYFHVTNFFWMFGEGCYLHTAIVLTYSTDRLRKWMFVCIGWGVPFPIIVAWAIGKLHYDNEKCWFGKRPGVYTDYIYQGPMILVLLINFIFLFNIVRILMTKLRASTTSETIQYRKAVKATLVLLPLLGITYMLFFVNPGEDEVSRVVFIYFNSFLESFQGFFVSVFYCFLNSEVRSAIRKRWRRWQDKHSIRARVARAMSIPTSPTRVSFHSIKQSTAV
# human Constitutive Androstane Receptor (CAR), NR1I3 (gene 9970), sequence (Q14994 whole entry, looked up): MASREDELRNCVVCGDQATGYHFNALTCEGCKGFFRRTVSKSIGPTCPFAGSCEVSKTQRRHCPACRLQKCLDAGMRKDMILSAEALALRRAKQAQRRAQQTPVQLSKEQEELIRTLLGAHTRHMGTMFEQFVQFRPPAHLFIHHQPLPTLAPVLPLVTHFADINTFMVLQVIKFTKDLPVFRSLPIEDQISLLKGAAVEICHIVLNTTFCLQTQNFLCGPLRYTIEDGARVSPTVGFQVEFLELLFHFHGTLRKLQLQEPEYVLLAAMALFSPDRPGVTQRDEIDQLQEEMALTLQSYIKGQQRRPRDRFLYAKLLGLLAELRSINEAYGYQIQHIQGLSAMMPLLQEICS
# rat Glutamate, AMPA Site (AMPA), Gria1 (gene 50592), sequence (P19490 whole entry, looked up): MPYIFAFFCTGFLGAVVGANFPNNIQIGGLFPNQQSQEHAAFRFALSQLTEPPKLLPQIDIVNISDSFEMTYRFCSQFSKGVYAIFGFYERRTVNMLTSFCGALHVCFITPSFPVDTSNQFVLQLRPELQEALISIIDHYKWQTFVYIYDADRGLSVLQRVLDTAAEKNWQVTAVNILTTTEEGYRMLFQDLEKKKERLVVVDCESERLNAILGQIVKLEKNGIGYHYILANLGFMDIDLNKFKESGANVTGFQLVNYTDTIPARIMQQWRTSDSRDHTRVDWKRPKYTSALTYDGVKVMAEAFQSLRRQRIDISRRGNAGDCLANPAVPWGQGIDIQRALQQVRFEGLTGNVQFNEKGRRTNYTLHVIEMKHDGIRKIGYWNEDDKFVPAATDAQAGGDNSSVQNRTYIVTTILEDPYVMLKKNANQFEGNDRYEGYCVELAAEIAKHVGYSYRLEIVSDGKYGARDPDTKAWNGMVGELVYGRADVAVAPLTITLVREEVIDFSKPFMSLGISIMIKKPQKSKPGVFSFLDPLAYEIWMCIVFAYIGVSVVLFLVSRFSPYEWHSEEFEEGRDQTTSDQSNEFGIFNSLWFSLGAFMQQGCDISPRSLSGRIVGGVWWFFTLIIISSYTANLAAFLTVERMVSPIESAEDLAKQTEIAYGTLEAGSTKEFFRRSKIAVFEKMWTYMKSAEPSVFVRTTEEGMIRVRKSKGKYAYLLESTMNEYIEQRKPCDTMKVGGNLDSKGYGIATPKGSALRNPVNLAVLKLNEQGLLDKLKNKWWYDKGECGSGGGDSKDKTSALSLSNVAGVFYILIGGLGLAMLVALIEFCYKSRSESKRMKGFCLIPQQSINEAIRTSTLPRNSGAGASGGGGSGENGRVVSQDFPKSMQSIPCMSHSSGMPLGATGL
smiles,measurement,setting,value
CC(C)(COCC1CO1)COCC1CO1 (centres undefined),AC50,[1],2.05 µM (active)
O=C1C[C@@H]2OCC=C3CN4CC[C@]56c7ccccc7N1[C@H]5[C@H]2[C@H]3C[C@H]46,outcome,[2],inactive
CCCCCCCCCCCCN(C)C,outcome,[1],inactive
O=C(O)C1(c2ccc3c(c2)OC[C@H](Cc2ccc(-c4ccccc4)cc2)[C@H]3O)CCCC1,outcome,[3],inactive
CCCCCCCCCCBr,outcome,[1],inactive
O=C(N[C@H]1CN2CCC1CC2)c1ccc2c(c1)OCCO2,AC50,[4],12.1 µM (active)
same,outcome,[5],inactive
Oc1cc(Cl)c(Cl)cc1Cl,outcome,[6],inactive
CN(C)C(=S)S,outcome,[7],inactive
same,outcome,[8],inactive
CCOP(=S)(OCC)SCS(=O)(=O)C(C)(C)C,outcome,[1],inactive
C[N+](C)(C)Cc1ccccc1,AC50,[2],25 µM (active)
same,outcome,[2],inactive
OC(Cc1ccccc1Cl)(Cn1cncn1)C1(Cl)CC1 (centres undefined),AC50,[1],6.73 µM (active)
Brc1c(Br)c(Br)c(Oc2c(Br)c(Br)c(Br)c(Br)c2Br)c(Br)c1Br,outcome,[1],inactive
Clc1cccc(Cl)c1,outcome,[9],inactive
CCOP(=O)(OCC)SCCSCC,outcome,[1],inactive
NC(=O)CCl,AC50,[1],42.5 µM (active)
CCCCCCCCCCCCc1cccc(S(=O)(=O)O)c1,outcome,[10],inactive
